Assay results reported in publication PMC4336329 (PLoS ONE, 2015).
In all, about 310,000 compounds went through this assay and about 14,000 (4.5%) showed an effect of 50% or more. The effect is printed as a negative number. What follows is part of a selection rich in strong results, with near analogues and random picks from the rest. Where a SMILES comes first, the peptide text is derived from it. The star is where a group is joined. Boc = CC(C)(C)OC(=O)*

These compounds were tested against human ether-à-go-go-related gene (hERG) potassium channel (human, UniProt Q12809) (assay: primary screen, population patch clamp on CHO cells stably expressing hERG; higher = less effect of the substance).
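Note: peak tail current of the secondary pulse compared with the same well before compound.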

Sequence of human ether-à-go-go-related gene (hERG) potassium channel (Q12809 whole entry, looked up): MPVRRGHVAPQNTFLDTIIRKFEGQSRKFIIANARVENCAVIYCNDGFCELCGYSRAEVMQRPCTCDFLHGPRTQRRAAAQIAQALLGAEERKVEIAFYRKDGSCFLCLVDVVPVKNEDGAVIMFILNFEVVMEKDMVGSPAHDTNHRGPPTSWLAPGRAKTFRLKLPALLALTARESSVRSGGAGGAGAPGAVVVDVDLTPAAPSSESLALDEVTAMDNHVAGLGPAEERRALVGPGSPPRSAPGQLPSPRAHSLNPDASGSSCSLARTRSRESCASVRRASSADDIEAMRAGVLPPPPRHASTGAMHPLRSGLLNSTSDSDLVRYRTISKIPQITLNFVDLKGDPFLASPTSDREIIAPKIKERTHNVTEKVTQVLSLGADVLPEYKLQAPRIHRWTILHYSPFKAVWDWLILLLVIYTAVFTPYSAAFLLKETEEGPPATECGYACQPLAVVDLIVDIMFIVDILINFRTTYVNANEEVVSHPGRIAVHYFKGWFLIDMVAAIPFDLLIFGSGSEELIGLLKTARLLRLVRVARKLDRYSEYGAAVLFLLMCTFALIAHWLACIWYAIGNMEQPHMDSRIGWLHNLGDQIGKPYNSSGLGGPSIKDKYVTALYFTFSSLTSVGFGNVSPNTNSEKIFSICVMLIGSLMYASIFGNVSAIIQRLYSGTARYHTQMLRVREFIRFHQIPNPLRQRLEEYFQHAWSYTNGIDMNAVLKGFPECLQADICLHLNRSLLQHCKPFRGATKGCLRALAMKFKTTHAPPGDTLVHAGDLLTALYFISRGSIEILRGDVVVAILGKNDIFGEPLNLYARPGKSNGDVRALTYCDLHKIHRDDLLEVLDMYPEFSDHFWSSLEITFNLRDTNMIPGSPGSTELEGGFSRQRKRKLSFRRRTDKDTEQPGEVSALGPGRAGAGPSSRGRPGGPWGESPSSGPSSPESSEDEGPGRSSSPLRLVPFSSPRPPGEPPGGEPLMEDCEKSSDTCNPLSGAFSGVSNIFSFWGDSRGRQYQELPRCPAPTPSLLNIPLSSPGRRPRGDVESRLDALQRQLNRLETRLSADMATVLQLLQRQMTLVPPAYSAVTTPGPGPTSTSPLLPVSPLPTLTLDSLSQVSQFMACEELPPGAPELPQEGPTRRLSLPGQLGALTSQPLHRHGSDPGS

| SMILES | hERG current change (%, negative = inhibition) at 10uM |
| --- | --- |
| OCC1(Cc2ccc(Cl)cc2)CCN(CC2CC=CCC2)CC1 (stereo not shown) | -76.7% |
| Cc1cc(C(=O)N2CCN(C(=O)c3ccco3)CC2)ccc1[N+](=O)[O-] | -64.7% |
| CN(c1ccccc1C(=O)Nc1cccc([N+](=O)[O-])c1)S(=O)(=O)c1ccccc1 | -63.2% |
| COc1ccc(OCC(=O)N2CC3(C)CC2CC(C)(C)C3)cc1 (stereo not shown) | -21.2% |
| Cc1ccc(-c2ocnc2C(=O)N2CCOCC2)cc1 | 21.4% |
| COc1ccc(C2C(C#N)=C(N)N(N(C)C)C3=C2C(=O)CCC3)cc1 (stereo not shown) | 9.88% |
| O=C(O)c1cc2cc(F)ccc2[nH]1 | 16.2% |
| CCN(CC(=O)NCc1ccc(F)cc1)CC(O)COCc1cccc(OC)c1 (stereo not shown) | -60.6% |
| O=C(OCC#Cc1c(COC(=O)c2ccccc2)nnn1Cc1ccccc1)c1ccccc1 | 5.67% |
| Cc1csc(CN(C)C(=O)CC2C(=O)NCCN2Cc2ccc(F)c(F)c2)n1 (stereo not shown) | 6.02% |
| Cc1ccc(-n2c(C)c([N+](=O)[O-])c3ccc(O)c(CN(C)C)c32)cc1 | -23.6% |
| CC(=O)Nc1ccc(C2C(=O)c3ccccc3C2=O)cc1 | 21.4% |
| COc1ccc(-n2c(=O)c3ccccc3n(CC(=O)NCC3CCCO3)c2=O)cc1 (stereo not shown) | 13.4% |
| O=S(=O)(Nc1nc(CN2CCOCC2)nc2sc3c(c12)CCCC3)c1cc(F)ccc1F | -34.9% |
| O=C(O)c1ccccc1NS(=O)(=O)c1ccc2c3c(cccc13)C(=O)N2 | 16.1% |
| C[C@H](NC(=O)c1nc[nH]c1C(=O)N[C@@H](Cc1ccccc1)C(=O)OCc1ccccc1)C(=O)OCc1ccccc1 | 8.42% |
| CCNC(=O)N1CCN(CCCC(c2ccc(F)cc2)c2ccc(F)cc2)CC1.Cl | -82.3% |
| CCn1c(NCc2ccco2)nc2ccccc21 | 2.38% |
| Nc1cc(=O)[nH]c(SCC(=O)NC2CCCc3ccccc32)n1 (stereo not shown) | 0.0692% |
| Cc1ccccc1C(CC(=O)c1cccs1)C(C#N)C#N (stereo not shown) | 20.2% |
| NS(=O)(=O)c1ccc(CCNC(=O)CN2CCN(c3ccc(F)cc3)CC2)cc1 | -18.7% |
| Cc1nn(-c2ccccc2)c2c1C1(C(=O)N(C(C)C)c3ccccc31)C(C#N)=C(N)O2 (stereo not shown) | -1.88% |

| SMILES | hERG current change (%, negative = inhibition) at 10uM |
| --- | --- |
| CCc1ccc(NC2=NCC(c3ccccc3)S2)cc1 (stereo not shown) | -17.5% |
| O=C(Nc1ccccc1N1CCOCC1)c1cccnc1 | 15% |
| COc1ccccc1-c1noc(CCC(=O)Nc2cc(C(F)(F)F)ccc2Cl)n1 | -3.68% |
| CC(=O)c1cccc(NC(=O)COC(=O)c2ccccn2)c1 | 5.33% |
| O=C(Cc1ccc(NC2=NC3CS(=O)(=O)CC3S2)cc1)NCCc1ccccc1 (stereo not shown) | 6.22% |
| Cc1oc(-c2ccccc2F)nc1CS(=O)(=O)CC(=O)N1CCc2ccccc21 | 12.4% |
| CC1=C(C#N)C(NC(=O)C(C)(C)C)(C(F)(F)F)C(=O)N1 (stereo not shown) | 1.3% |
| CCOC(=O)c1c(S(=O)(=O)NCC(C)c2ccccc2)c(C)n(C)c1C (stereo not shown) | -17.8% |
| Cc1ccc(-n2c(SCC(=O)Nc3ccc4c(c3)OCO4)nnc2-c2ccccn2)cc1 | 4.28% |
| O=C(C1CCCN(Cc2ccc([N+](=O)[O-])cc2)C1)N1CCCCC1.O=C(O)C(=O)O (stereo not shown) | -28.4% |
| CCCCCCn1c(CN2CCCCC2CC)nc2c1c(=O)n(C)c(=O)n2C (stereo not shown) | -51.9% |
| COCCn1c(SCC(=O)Nc2ccccc2OC)nc2ccccc21 | -25.4% |
| CCn1cc(/C=N\NC(=O)Cc2ccc([N+](=O)[O-])cc2)c(C)n1 | -25.1% |
| COC(=O)C1C2C=CC3(CN(c4cccc(Cl)c4)C(=O)C13)O2 (stereo not shown) | 2.49% |
| CCCCN1CCN=C1N(C)C | 12% |
| O=C(CCn1c(=O)oc2ccccc21)Nc1cccc(Cl)c1 | -2.8% |
| CSCCC(NS(=O)(=O)c1ccccc1)C(=O)OC(C)C(=O)Nc1ccc(Cl)cn1 (stereo not shown) | -58.8% |
| CCOc1ccc2[nH]c(=O)c(CN(CCN3CCCC3)C(=S)Nc3ccccc3OC)cc2c1 | -49.7% |
| COc1ccc(CNC(=O)COc2ccc([N+](=O)[O-])cc2)cc1 | -64.5% |
| CCc1cccc(OCCOCCN2CCCC2)c1.O=C(O)C(=O)O | -46.1% |
| COc1ccc(-c2nc(CN3CCN(C(=O)c4ccco4)CC3)c(C)o2)cc1OC | 1.8% |
| O=C(Oc1ccc(N2C(=O)C3C4CCC(C4)C3C2=O)cc1)c1ccco1 (stereo not shown) | 13.2% |

| SMILES | hERG current change (%, negative = inhibition) at 10uM |
| --- | --- |
| CCN1CCN(C(=O)C2CCCN(c3ncnc4c3nc3n4CCCCC3)C2)CC1 (stereo not shown) | 11.6% |
| Cc1ccc(CN2CCC(CNS(=O)(=O)c3ccc(-c4ccc(=O)[nH]n4)s3)CC2)cc1 | -60.6% |
| Cn1c(=O)c2c(nc(CN3CCN(Cc4ccccc4)CC3)n2Cc2ccc(Cl)cc2)n(C)c1=O | -68% |
| COCC(C)N1CCC(Oc2ccc(C(=O)NCc3ccccn3)cc2)CC1 (stereo not shown) | 13.1% |
| CCN1CCCC1CNC(=O)c1ccc(N2CCOCC2)c(NS(=O)(=O)c2ccc(OC)cc2)c1 (stereo not shown) | -24.4% |
| CN(C)c1cc(NC(=O)CNC(C)(C)CC(C)(C)C)c2ccccc2n1.O=C(O)C(=O)O | -69.9% |
| CCC(C)NS(=O)(=O)c1ccc(OCC(=O)Nc2ccc3c(c2)OCCO3)cc1 (stereo not shown) | -26.3% |
| CC(=O)c1cccc(Nc2cc(C)nc3ccc(C)cc23)c1.Cl | -65.2% |
| COc1ccc(OC)c(NC(=O)COc2ccc(S(=O)(=O)N3CCCC3)cc2)c1 | -23.4% |
| O=C(Nc1cccc(S(=O)(=O)N2CCOCC2)c1)c1ccc2c(=O)n3c(nc2c1)CCCCC3 | -73.3% |
| Cc1cccc(Cn2c(N3CCN(CCO)CC3)nc3c2c(=O)[nH]c(=O)n3C)c1 | -23.5% |
| CN(CC(=O)Nc1cccc(F)c1)C(=O)/C=C/c1ccc2ccccc2n1 | 7.19% |
| COc1cccc(NC(=O)CN(C)C(=O)c2cc(S(=O)(=O)N3CCCCCC3)ccc2OC)c1 | -50.9% |
| COc1ccc(OC)c(S(=O)(=O)NC(C)c2ccc(-n3ccnc3)cc2)c1 (stereo not shown) | -25.1% |
| COC(=O)c1cc(S(=O)(=O)N(C)c2ccc(C)c(C)c2)c[nH]1 | -20.2% |
| S=C(NCCN1CCCCC1)Nc1ccccc1 | 0.941% |
| Cc1ccc2cc(C)c3nnc(SCC(=O)NCc4ccco4)n3c2c1 | -25.5% |
| COc1ccc(CN2CCN(c3ccccn3)CC2)cc1OCc1ccccc1 | -67.9% |
| CCc1ccc(-c2nc(CS(=O)CC(=O)NCc3ccco3)c(C)o2)cc1 (stereo not shown) | 1.94% |
| CC(=O)c1ccc(OCC(O)CN2CCN(Cc3ccc4c(c3)OCO4)CC2)cc1 (stereo not shown) | -34.8% |
| COc1ccccc1-c1nnc(NC(=O)c2ccc(S(=O)(=O)N3CCCC3)cc2)o1 | -17.3% |
| COc1cccc(C2=CC(=O)C[C@H](c3ccc(F)cc3)C2)c1 | -14.9% |

| SMILES | hERG current change (%, negative = inhibition) at 10uM |
| --- | --- |
| Cc1ccc(C(=O)NC(C)c2ccccc2)cc1Br (stereo not shown) | -11.8% |
| Cc1nc2ccccc2c(=O)n1/N=C/c1ccccc1Cl | 12.8% |
| O=C(C1CCN(C2CCN(Cc3ccsc3)CC2)CC1)N1CCOCC1 | -3.8% |
| O=C(CCC(=O)c1cccs1)OCC(=O)N1CCN(C(=O)c2ccco2)CC1 | -2.34% |
| Nc1ncnc(Nc2cccc(C(F)(F)F)c2)n1 | -5.45% |
| O=C(NCC1CCCO1)C(c1ccncc1)N(Cc1cccs1)C(=O)Cn1nnc(-c2ccc(F)cc2)n1 (stereo not shown) | -60.1% |
| CCN(CC)c1cccc(OCC(=O)N(C)CCC#N)c1 | 18.9% |
| COC(=O)C(Cc1ccccc1)NC(=O)C(CC(C)C)NC(=O)OC(C)(C)C (stereo not drawn) (Boc-Leu-Phe-OMe; configuration not given here) | 10.7% |
| CCC1Oc2ccc(C)cc2N(CC(=O)NCCCN2CCCC2)C1=O (stereo not shown) | -34.7% |
| O=C(O)C1CCCCC1C(=O)Nc1ccccc1Cl (stereo not shown) | 15.1% |
| CS(=O)(=O)N1CCN(c2nc3ccc(Cl)cc3s2)CC1 | 5.72% |
| Cc1oc(-c2cccs2)nc1CN1CCN(C(C)C)C(CCO)C1 (stereo not shown) | 4.95% |
| COc1ccc(-c2cc(CNS(=O)(=O)c3ccc(NC(C)=O)cc3)on2)cc1 | 18.6% |
| CC1CCN(S(=O)(=O)c2cccc(C(=O)Nc3ccccn3)c2)CC1 | -22.1% |
| CCCN(CC1CC1)C(=S)Nc1ccc(C(C)=O)cc1 | 0.105% |
| O=C(CSc1nc2cccnc2n1Cc1ccccc1)N1CCCC1 | -63.7% |
| O=C(COC(=O)c1ccc([N+](=O)[O-])o1)Nc1cccc(S(=O)(=O)N2CCCCC2)c1 | -56.6% |
| O=C(O)c1ccc(Nc2nc3c(s2)CCCC3)cc1 | -81.3% |
| COc1ccccc1NC(=O)COC(=O)CC(C)(C)CC1=NS(=O)(=O)c2ccccc2N1 | -69.9% |
